Results as given in ChEMBL document CHEMBL3433997, “St. Jude Leishmania screening dataset” (2016).

Tests used:
Type in all cases: functional
[1] = target: Solute carrier family 2, facilitated glucose transporter member 1 (Homo sapiens) (UniProt P11166); assay: ST_JUDE_LEISH: Cytotoxicity at 2uM final concentration against transgenic Leishmania Mexicana promastigotes LmGLUT1 that are glucose transport deficient and complemented with the human glucose transporter GLUT1. Activity is measured by DNA content using SYBR green in vitro
Chain of Solute carrier family 2, facilitated glucose transporter member 1 (Homo sapiens) (P11166 whole entry): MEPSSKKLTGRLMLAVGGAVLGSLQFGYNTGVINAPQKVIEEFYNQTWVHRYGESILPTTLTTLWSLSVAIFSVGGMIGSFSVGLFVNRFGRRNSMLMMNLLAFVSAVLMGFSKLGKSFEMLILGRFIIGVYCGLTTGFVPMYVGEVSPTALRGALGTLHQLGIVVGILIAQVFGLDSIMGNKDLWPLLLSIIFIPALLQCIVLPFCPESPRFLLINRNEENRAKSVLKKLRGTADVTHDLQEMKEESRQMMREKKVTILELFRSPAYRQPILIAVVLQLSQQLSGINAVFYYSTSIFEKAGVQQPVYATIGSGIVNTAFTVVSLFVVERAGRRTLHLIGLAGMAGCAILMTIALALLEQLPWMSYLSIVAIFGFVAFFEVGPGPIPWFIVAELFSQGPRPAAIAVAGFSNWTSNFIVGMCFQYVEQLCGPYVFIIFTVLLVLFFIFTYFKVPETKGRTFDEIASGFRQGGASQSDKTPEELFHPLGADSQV

[2] = target: Hexose transporter 1 (Plasmodium falciparum) (UniProt O97467); assay: ST_JUDE_LEISH: Cytotoxicity at 2uM final concentration against transgenic Leishmania Mexicana promastigotes LmPfHT that are glucose transport deficient and complemented with the Plasmodium falciparum hexose transporter. Activity is measured by DNA content using SYBR green in vitro
[3] = target: Glucose transporter (Leishmania mexicana) (UniProt O61059); assay: ST_JUDE_LEISH: Cytotoxicity at 2uM final concentration against transgenic Leishmania Mexicana promastigotes LmGT2 that are glucose transport deficient and complemented with the L. Mexicana glucose transporter 2. Activity is measured by DNA content using SYBR green in vitro

| Compound | inhibition [1] [%] | inhibition [2] [%] | inhibition [3] [%] |
| --- | --- | --- | --- |
| CN1CCN(c2cccc(-c3nnc(-c4ccc(OCC(=O)NCc5ccc(C(F)(F)F)cc5)c([N+](=O)[O-])c4)o3)c2)CC1 | 3.75 | 3.68 | -0.17 |
| N#CC(NC(=O)C=Cc1ccccc1)c1ccccc1 (centres undefined) | -1 | -2.81 | -0.2 |
| Cc1sc(C)c(CNCCCNc2cc(=O)c3ccccc3[nH]2)c1Br | 2.08 | 2 | -3.4 |
| O=C(Nc1ccc(-c2ccccc2)cc1)Nc1cccc(Cn2nc(Cl)c(N3CCNCC3)cc2=O)c1 | 0.77 | 2.24 | 4.62 |
| O=C(Nc1ccc(OC2CCN(Cc3ccccc3)CC2)c(Cl)c1)c1cccs1 | 2.31 | 4.54 | 4.68 |
| Cc1cc2c3c(N)nc(N)nc3ccc2n1C | 6.53 | 10.4 | 5.15 |
| CCN(CC)CCNC(=O)c1ccc(N/C=C2\C(=O)Nc3ccc(S(=O)(=O)Cc4c(Cl)cccc4Cl)cc32)cc1 | -0.98 | -0.63 | -1.08 |
| O=C(Nc1ccc(Oc2ccccc2)cc1)N(Cc1ccc(-c2ccc(CN3CCNCC3)cc2)cc1)C1CCN(Cc2ccccc2)CC1 | -1.93 | -1.14 | -0.33 |
| COc1cc2c(cc1OC)C(C(=O)c1ccccc1)=NCC2 | 1.66 | 2.92 | 2.28 |
| CC(C(=O)N1CCCC1)N1CCN(C(c2ccccc2)c2ccccc2)CC1 (centres undefined) | 2 | 2.36 | 2.74 |
| COc1ccc(Cl)cc1N1CCN(CCCNC(=O)c2ccc(-c3nc4cnccc4[nH]3)c(Br)c2)CC1 | 0.19 | -0.19 | -0.85 |
| O=C(N[C@H]1CCN(CCc2ccc(O[C@H]3CCNC3)c(F)c2)C1)c1ccc(Cl)c(Cl)c1 | 8.17 | 9.6 | 9.34 |
| COc1ccc(N2C(=O)c3c(c4ccccc4n3C)C2c2ccccc2O)cc1 (centres undefined) | 6.27 | 4.4 | 5.53 |
| Cc1cc(N2CCCC2)nc(Nc2ccc(NC(=O)C3CCCC3)cc2)n1 | -0.76 | 1.16 | 0.83 |
| CC(C)CC(=O)N1CCNC[C@@H]1C(=O)NCc1ccc(Cl)c(Cl)c1 | 2.93 | 1.04 | 3.02 |
| Cc1[nH]c(C)c(-c2ccc(-c3ccc(OC(F)(F)F)cc3)cc2)c(=O)c1Br | 2.4 | 4.25 | 3.37 |
| Cn1cnc2c(Nc3ccncc3)nc(-c3ccc4c(c3)OCO4)nc21 | 8.06 | 6.78 | 3.95 |
| COc1ccc2nccc(N3CCC(SCCNS(=O)(=O)c4ccc5c(c4)OCCO5)C3)c2n1 (centres undefined) | 5.04 | 3.57 | -0.04 |
| CN(CCc1ccccc1)c1ncc(-c2ccccc2CNCc2ccccc2O)cn1 | 0.08 | -1.17 | 2.23 |
| CN(C1CCC(NC(=O)/C=C/c2ccccc2)CC1)C1CC2(CCN(C(=O)OC(C)(C)C)CC2)c2ccccc21 (centres undefined) | 9.97 | 5.58 | 6.01 |
| CC1CC(C)CN(CC(O)CNC(=O)Nc2ccc(Br)cc2)C1 (centres undefined) | 6.62 | 5.27 | 3.33 |
| O=[N+]([O-])c1cccc(CNC2CCN(Cc3ccc(-c4ccccc4)cc3)CC2)c1 | 1.94 | 8.06 | 2.9 |
| CS(=O)(=O)CCNC(=O)c1ccc(-c2cc3c(Nc4ccc5c(cnn5Cc5ccccc5)c4)ncnc3cn2)o1 | 3.86 | 3.93 | 4.93 |
| COc1ccc2nc(-c3cc(-c4ccc(NC(C)=O)cc4)cnc3N)[nH]c2c1 | 3.72 | 4.61 | 2.87 |
| CC[C@H]1CN(C/C=C/c2ccc(OC)cc2)CC[C@H]1CCCc1ccnc2ccc(O)cc12 | 2.15 | 2 | 1.51 |

| Compound | inhibition [1] [%] | inhibition [2] [%] | inhibition [3] [%] |
| --- | --- | --- | --- |
| Cc1cc(C(F)(F)F)n2nc(C(=O)N(C)Cc3cncn3Cc3ccc(F)cc3)cc2n1 | 0.88 | 1.29 | 1.49 |
| Cc1cccc2nc(-c3ccc(-c4cccc(NC(=O)c5cnn6cccnc56)c4)cc3)[nH]c12 | 15.4 | 11.7 | 8.93 |
| O=C(C=Cc1ccc(Cl)c(Cl)c1)NCCCCCN1CCC(CCNC(=O)/C=C/c2ccccc2)CC1 | 0.55 | 0.26 | 3.1 |
| O=C(Nc1ccccc1Br)N[C@@H]1CCN(c2ccnc3ccccc23)C1 | 4.02 | 5.95 | 3.01 |
| COc1ccc(CN2CCC(CNCCc3c(Cl)cccc3Cl)CC2)cc1 | 7.06 | 8.38 | 9.64 |
| CC(C)(C)OC(=O)[C@H](CC(N)=O)NC(=O)c1ccc(-c2ccc(-c3nc4cc(C(F)(F)F)ccc4[nH]3)s2)cc1 | 5.01 | 3.22 | 1.57 |
| CC1(C)NC(N)=NC(=N)N1OCCCOc1ccc(N)cc1 | -1.98 | -0.16 | -1.26 |
| COc1ccc2nc(C)cc(Nc3ccc(Oc4ccc(Cl)cc4)c(Cl)c3)c2c1 | 7.89 | 6.68 | 2.63 |
| COc1ccc2nccc([C@@H](O)CN3CCC(NCc4cnc5snnc5c4)C(F)C3)c2c1 (some centres undefined) | 0.43 | 1.51 | 2.93 |
| COc1cc(Cc2cnc(N)nc2N)cc(OCCCCC2SC(=O)NC2=O)c1Br (centres undefined) | 6.08 | 4.54 | 5.43 |
| CC(=O)c1cc(N2CCCC2)ccc1N | 2.5 | 2.6 | 2.09 |
| N=C(N)NCC=C(c1ccccc1)c1ccccc1 | 8.32 | 5.26 | 6.35 |
| CN(C)CCCn1cncc1-c1ccc2ncnc(Nc3ccc(OCc4ccccc4)cc3)c2c1 | 4.09 | 6.87 | 7.01 |
| FC(F)(F)c1cnc(Sc2nnc(-c3ccncc3)o2)c(Cl)c1 | -0.19 | -5.1 | 9.49 |
| CN1CCC(C(=O)N(Cc2ccc(-c3ccc(CNCCc4ccc(S(C)(=O)=O)cc4)cn3)cc2)C2CCN(Cc3ccccc3)CC2)CC1 | 3.07 | 2.62 | 5.75 |
| N=C(N)NCCN(Cc1ccccc1)c1ccc(Cl)cc1 | 1.36 | -0.96 | 1.25 |
| c1cc(CNCCc2ccncc2)cc(-c2ccc(-c3nc4ccccc4[nH]3)cc2)c1 | 1.46 | 2.38 | 0.79 |
| CCN(CC)CCN1C(=O)c2oc3ccc(F)cc3c(=O)c2C1c1cccc(Cl)c1 (centres undefined) | -2.07 | 2.22 | 4.25 |
| Cc1ccc(NC(=O)Nc2ccc(Cl)cc2)cc1-c1cccc(C(=O)Nc2ccc(F)cc2)c1 | -1.9 | 2.5 | 5.14 |
| Cc1noc(C)c1-c1ccc2c(Nc3ccccc3C(C)(C)C)c(C(=O)NCc3ccc4c(c3)OCO4)cnc2c1 | -1.21 | 2.69 | -0.92 |
| CCCCCCCCCN(CCC)C(=O)[C@@H]1OC(C(=O)OC(c2ccccc2)c2ccccc2)=C[C@H](NC(=O)OC(C)(C)C)[C@H]1NC(C)=O | 2.98 | 2.98 | 1.47 |
| COc1ccc(S(=O)(=O)N2CCC3(CC2)OCC(=O)NC3c2ccc(Cl)c(Cl)c2)cc1 (centres undefined) | 2.93 | 1.47 | 0.92 |
| CC(C)(C)c1ccccc1OC(=O)c1ccccc1 | -1.66 | -1.47 | -0.79 |
| CN1CCCN(Cc2ccc(-c3ccc(NC(=O)c4ccc(Cl)cc4)cc3)cc2)CC1 | 63.1 | 50 | 50.7 |
| CCOC(=O)NC1=NC(=N)N(OCCCOc2cc(Cl)c(Cl)cc2Cl)C(C)(C)N1 | -0.21 | -0.15 | 1.91 |

| Compound | inhibition [1] [%] | inhibition [2] [%] | inhibition [3] [%] |
| --- | --- | --- | --- |
| O=C(/C=C/c1c(Cl)cccc1Cl)NC1CCC(CN2CCC(Cc3cc4ccccc4[nH]3)CC2)CC1 (centres undefined) | 4.15 | 10.2 | 2.31 |
| CCCc1cc(Cc2cnc(N)nc2N)cc(CCC)c1OCCCCC(=O)OC | 3.01 | 0.4 | 0.33 |
| COCCCn1c(=N)c(C(=O)NCCc2ccc(OC)cc2)cc2c(=O)n3cccc(C)c3nc21 | 4.69 | 5.42 | 8.16 |
| CCN1CCC(N(Cc2ccc(-c3ccc(C(F)(F)F)cc3)cc2)C(=O)Cn2c(CCc3cccc(F)c3F)cc(=O)c3cn(C)nc32)CC1 | -2.3 | 1.08 | 0.21 |
| O=S(=O)(Nc1ccc(CCN2CCC(N3CCCCC3)CC2)cc1)c1cccc(C(F)(F)F)c1 | 6.42 | 7.5 | 5.56 |
| CN(C)c1nc(NN=Cc2cc(Cl)ccc2O)nc(Nc2ccc(F)cc2)n1 | 13 | 11 | 10.9 |
| COc1cc2c(=O)c(Cc3ccc(Cl)cc3)c(C)[nH]c2cc1F | 2.09 | 3.31 | 0.73 |
| COCCCNC(=O)c1ccc(O)c(-c2cc(Cl)cc(Cl)c2)c1 | 0.32 | -2.5 | 1.9 |
| O=C(/C=C/c1ccc(Cl)c(Cl)c1)N1CCC(CCN2CCC(c3nc4cc(O)ccc4[nH]3)CC2)CC1 | 1.92 | 0.59 | -0.62 |
| CC(C)CNCc1cccc(-c2cccc(CNc3ccc4ncccc4c3)c2)c1 | 2.92 | 1.32 | 2.08 |
| CC(C)c1cccc(OCC2CCN(c3ncc(C(=O)NC4CC4)cc3Cl)CC2)c1 | 1.56 | -0.04 | -0.2 |
| Nc1c2ccccc2nc2cc([N+](=O)[O-])ccc12 | 8.44 | 9.98 | 0.99 |
| O=C(NCc1cccc(F)c1)Nc1cccc(-c2cccc(-c3nc4ccccc4[nH]3)c2)c1 | 7.33 | 5.52 | 7.79 |
| COc1ccc2nccc([C@@H](O)CN3CCC(NCc4cc5cccc(OC)c5o4)CC3)c2c1 | 1.32 | 3.57 | -0.75 |
| O=c1cc(NCCCNCc2ccc(C(F)(F)F)s2)[nH]c2ccccc12 | -0.41 | 0.6 | 0.9 |
| COc1ccc(-c2cccc(NC(=O)c3cccc(Cl)c3)c2)cc1CNC(C)C | 1.6 | -0.57 | 1.24 |
| COc1ccc2nccc(N3CCC(NCc4ccc5c(n4)NC(=O)CS5)CC3)c2n1 | 0.15 | -0.14 | 2.01 |
| CCOC(=O)C(=O)N1c2ccc(OCC)cc2-c2c(ssc2=S)C1(C)C | -0.01 | 0.3 | 6.04 |
| Nc1c2c(nc3ccc(NC(=O)CCCCCc4ccccc4)cc13)CCCC2 | 7.95 | 9.26 | 10 |
| Cc1ccc(OCCCCONC(=O)c2ccccc2)cc1 | 0.84 | -1.51 | -0.14 |
| COc1ccc(CN2CCC(CNCC(c3ccccc3)c3ccccc3)CC2)cc1 | 3.54 | 3.87 | 2.23 |
| COc1ccc(NC(=O)NCC2CCCN(CCCCCNC(=O)/C=C/c3ccc(Cl)c(Cl)c3)C2)c(OC)c1 (centres undefined) | -0.03 | 3.1 | 0.18 |
| Cc1[nH]n(-c2cccc(Cl)c2)c(=O)c1-c1ccc(Cl)cc1 | -3.78 | -2.18 | -2.07 |
